High-throughput results as filed in PubChem BioAssay.
This is a sample that favours compounds with a hit; in the whole collection about 2.9% have one here.
TSHR antag: blocks TSH signaling through the human TSH receptor | TSHR-expressing cells, TSH-stimulated cAMP HTRF, 2 h; stronger effect = lower value | activity change, negative = inhibition, % at 11.5 µM | actives 0.2% (n = 330,000);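 active = activity change below a set negative limit, meaning inhibition stronger than a set level, cut at about -70% in these data; inconclusive = activity change between two set negative limits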; also: % is scaled to controls: 0 for no effect and ±100 for the full control effect
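Freshly harvested TSHR cells receive pin-tooled compound, then EC80 TSH at 4nM final. After 2 hours at 37 deg C, antibody in lysis buffer and cAMP-d2 are added; 30 minutes at ambient temperature precede the HTRF read.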
D3 ag: agonists of human D3 dopamine receptor | D3R DiscoveRx beta-arrestin cells, luminescence, 90 min | max activation, % | actives 0.58% (n = 410,000) | AID 652048; in the data active = max activation above about 30%; also: 0% is about no effect
Target sequence (P35462 whole entry, looked up): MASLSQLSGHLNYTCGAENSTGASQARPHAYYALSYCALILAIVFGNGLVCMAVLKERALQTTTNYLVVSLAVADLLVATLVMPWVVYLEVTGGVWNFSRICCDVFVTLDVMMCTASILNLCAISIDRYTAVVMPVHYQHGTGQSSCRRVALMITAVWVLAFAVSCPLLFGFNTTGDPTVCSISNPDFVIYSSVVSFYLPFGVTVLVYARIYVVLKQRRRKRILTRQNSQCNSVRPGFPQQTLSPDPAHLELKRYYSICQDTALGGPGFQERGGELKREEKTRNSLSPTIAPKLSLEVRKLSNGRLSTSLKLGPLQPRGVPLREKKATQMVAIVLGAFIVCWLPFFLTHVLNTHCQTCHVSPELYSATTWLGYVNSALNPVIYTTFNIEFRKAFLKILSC
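Cells at 1500/well, incubated overnight, then treated with pinned compounds (dopamine as control) for 90 min at 37 degrees C. DiscoveRx reagent added for 30 - 60 minutes at room temperature; luminescence read.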
B2AR arrestin: beta2AR (human) beta-arrestin recruitment activity; beta-arrestin recruitment to beta2AR, cell-based reporter; actives 0.02% (n = 330,000); AID 492947; Potency, µM (doses to about 46.1 µM), for inactives: at the highest dose activation, hits mostly activators; active = well fitted activation curve with a large enough effect; inconclusive = small, poorly fitted or top-dose-only effect;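 also: potency is read from the fitted curve at half-maximal effect; 0% = DMSO controls and full agonism = EC100 isoproterenol or metaproterenol; nearly all actives have a fitted effect of over 65% in size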
D3 antag: blocks the human D3 dopamine receptor; D3R cells, DiscoveRx beta-arrestin luminescence, antagonist mode; stronger effect = lower value; max response, negative = inhibition, %; actives 2.5% (n = 360,000); AID 652054; in the data active = max response below about -50%; inconclusive = no clear call, values can overlap the other calls; also: % is scaled to controls: 0 for no effect and ±100 for the full control effect
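Cells plated overnight at 1500 cells/well, then exposed to library compounds with dopamine controls for 90 minutes at 37 degrees C. DiscoveRx reagent added for 30–60 minutes at room temperature; luminescence read, quantitative HTS format.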
* hit, by the source's call; ? = inconclusive; · = no result given; [ ] = another dose, or the depositor's remark.

SMILES	TSHR antag	D3 ag	B2AR arrestin	D3 antag
Cc1c(Cl)cccc1N1C(N)=C(C#N)C(c2cc(CN3CCOCC3)cs2)C2=C1CCCC2=O (centres undefined)	·	-11	·	·
COc1cc2c(cc1OC)C1O[C@](c3ccsc3)(C2)Oc2cc(-c3ccccc3)oc(=O)c21	·	·	0%[9.22 µM]	·
Cn1c(=O)oc2cc(S(=O)(=O)NCCN3CCN(c4ccccc4F)CC3)ccc21	-7	11	0%	-54*
Fc1ccc(OCCOCCN2CCCC2)cc1	·	-12	·	-3
COc1ccc(-c2cn3nc(N4CCCC(C(=O)Nc5cccc(OC)c5)C4)sc3n2)cc1 (centres undefined)	·	-11	·	·
C/C(=N\NC(=O)C(C)Oc1ccc([N+](=O)[O-])cc1)c1ccccn1 (centres undefined)	2	-90	-1%	-106*
COc1ccc(Br)cc1/C=N/NC(=O)c1cc(OC)c(OC)c(OC)c1	-2	2	6%	32
CCOC(=O)c1ccccc1NC(=O)CSc1ncc(CO)n1Cc1ccc(C)cc1	·	-4	·	·
COc1ccc(NC(=O)c2cc(S(=O)(=O)N3CCCCC3)ccc2C)cc1S(=O)(=O)N1CCOCC1	·	-6	·	-52*
COC(=O)[C@]1(Cc2ccccc2)N[C@H](CN(C)C(C)=O)[C@@H]2C(=O)N(Cc3ccccc3)C(=O)[C@@H]21	45	-33	0%	-53*
COc1cccc(CNC(=O)CCCC(=O)NC(C)CCc2ccccc2)c1 (centres undefined)	-130*	3	0%	93
CCN1CCCC1CN(Cc1cc2ccc(C)cc2[nH]c1=O)C(=S)Nc1ccccc1C(=O)OC (centres undefined)	-1	-11	0%	-65*
Cc1nc(-c2cccc(NC(=O)c3ccc(-n4nccc4C)cc3)c2)cs1	-72*	4	0%	31
CC1CCCN(S(=O)(=O)c2cnc[nH]2)C1 (centres undefined)	27	33*	0%	-16
CC(C)(C)n1nnnc1C(c1cc2ccccc2o1)N1CCN(C(=O)OCc2ccccc2)CC1 (centres undefined)	·	-10	·	-63*
C[C@H](CO)N1C[C@H](C)[C@@H](CN(C)C(=O)Nc2ccccc2)Oc2ccc(NS(=O)(=O)c3ccccc3)cc2C1=O	-2	-3	0%	8
COc1ccc(-c2n(CC(=O)OC3CC(C)CCC3C(C)C)c3ccccc3[n+]2C)cc1 (centres undefined)	35	-27	0%	-86*
CN(C)C(CNC(=O)c1ccc(C2SCCS2)cc1)c1ccccc1 (centres undefined)	7	-26	0%	-53*
COc1ccc(OCC#CCNC(C)(C)C)cc1	12	-4	0%	-69*
COc1ccc(/C=C/C(=O)NC(=S)NNC(=O)c2cccnc2)cc1OC	0	3	-1%	-61*
CC(=O)Nc1ccc(Nc2nc3ccc(C)cc3n3nnnc23)cc1	·	0	·	·
CCCOc1ccc(OCCOCCN2CCc3ccccc3C2)cc1	9	-3	-1%	-70*
Cc1ccc(-n2c(=O)c3c4c(sc3n(CC(=O)C(C)(C)C)c2=O)CCCCC4)cc1C	·	-1	·	·
CCN(CC)S(=O)(=O)c1cc(-c2nnc(-c3ccc(Br)cc3)o2)ccc1Br	-16	-10	-1%	-65*
O=C(COCc1ccccc1)N[C@@H]1c2ccccc2CC[C@@H]1OCc1ccccc1	-5	-21	0%	-10
SMILES	TSHR antag	D3 ag	B2AR arrestin	D3 antag
CCCCCCN1N=C(C)C(C(=O)c2ccc(Cl)cc2)C1=O (centres undefined)	11	2	-1%	-83*
COc1ccccc1N1CCN(C(=O)c2ccc(CN3CCc4ccccc4C3)cc2)CC1	-1	-5	0%	-67*
O=C(/C=C/c1cccs1)NC(=S)NNC(=O)Cc1cccs1	-7	4	-1%	-80*
Cc1ccc(-c2nc(SCC(=O)N3CCc4ccccc43)c3c(=O)n(C)c(=O)n(C)c3n2)cc1	·	-20	·	·
O=C(Nc1ccccc1)Nc1ncc(C(F)(F)F)cc1Cl	·	-4	·	-23
Cc1ccccc1NC(=O)Nc1nnc(N2CCCCCC2)s1	·	6	·	·
CCCCN(CCCC)C1=C(C(=O)c2ccccc2)N(C)S(=O)(=O)c2ccccc21	·	2	·	·
OCC1(Cc2ccccc2)CCCN(Cc2c[nH]c3ccccc23)C1 (centres undefined)	3	-30	0%	-57*
COc1cccc(NC(=O)c2nc(S(C)(=O)=O)ncc2Cl)c1	-45	-33	0%	-109*
CCOC(=O)[C@]12CCCC=C1N(Cc1ccc3c(c1)OCO3)C(=O)[C@H](CC(=O)NCCCCc1ccccc1)C2	·	0	·	-51*
COc1cccc(N2CC(NC(=O)/C=C\c3ccc4c(c3)OCO4)CC2=O)c1 (centres undefined)	·	-8	·	·
Nc1ccn([C@@H]2O[C@H](C(=O)N(CCC3=CCCCC3)CC3CC3)[C@@H](O)[C@H]2O)c(=O)n1	·	40*	·	-29
O=C(CN1CCOCC1)Nc1nc2ccc(F)cc2s1	3	2	0%	-7
CCC(C)NC(=O)CN1C(=O)CSc2ccc(S(=O)(=O)N3CCCC3)cc21 (centres undefined)	-125*	2	0%	-9
Cc1ccc(NC(=O)N2CCC(NC(=O)c3ccccc3C)CC2)cc1	5	-4	-1%	9
CCCCOC(=O)c1ccc(NC(=O)c2ccc3c(c2)CCCN3S(C)(=O)=O)cc1	·	-1	·	·
Cc1ccc(N(CC(=O)NCCc2ccc(Cl)cc2)S(=O)(=O)N(C)C)cc1	·	10	·	·
O=S(=O)(NCCc1csc2nc(-c3ccc(Cl)cc3)nn12)c1cccs1	·	-10	·	·
Cc1ccc(C(=O)N2CCCC(C(=O)c3cc(F)ccc3F)C2)s1 (centres undefined)	-21	0	0%	-11
O=C(Nc1nc(NC(=O)c2ccco2)n(-c2ccccc2)n1)c1ccccc1	16	39*	0%	12
CCNC(=O)N(CC)C[C@H]1N[C@@](Cc2ccccc2)(C(=O)OC)[C@H]2C(=O)N(Cc3ccccc3)C(=O)[C@@H]12	-1	0	-1%	3
c1cc2[nH]snc2c2nc(C3CC3)nc12	0	34*	0%	24
CCCCn1nnnc1C(c1cc2ccccc2o1)N1CCCC1 (centres undefined)	·	0	·	-13
Cc1cc2oc(C(=O)Nc3sc4c(c3C(=O)NCC3CCCO3)CCCC4)cc(=O)c2cc1C (centres undefined)	·	-6	·	·
CC1(C(=O)NCc2ccco2)Cc2c(-c3ccccc3)ccnc2O1 (centres undefined)	·	-7	·	-58*
SMILES	TSHR antag	D3 ag	B2AR arrestin	D3 antag
Cc1ccc(Cl)cc1NC(=O)Nc1nnc(N(C)Cc2ccccc2)s1	·	-8	·	·
CCOC(=O)[C@@H]1[C@H]2COc3cc(OC)ccc3[C@@H]2N2C(=O)N(c3ccc(C(F)(F)F)cc3)C(=O)[C@]12C	7	46*	0%	5
CC1=Nc2ccccc2/C1=C\c1sc(Nc2ccc(C)cc2)nc1O	-6	-14	-1%	-54*
COc1cccc(OC)c1OCCN1CCC(C(=O)NC(c2ccccc2)c2ncccc2C)CC1 (centres undefined)	·	-18	·	?
Cc1c(NC(=O)CN2CCN(c3ccccc3)CC2)c(=O)n(-c2ccccc2)n1C	8	0	0%	20
CCC(=O)Nc1ccc(C)cc1-c1nc2ccccc2n(CC(=O)c2ccc(C)cc2)c1=O	·	-12	·	·
CCC(=O)c1ccccc1OCCCN1CCC(Cc2ccccc2)CC1	-2	-25	0%	-102*
O=C(Nc1ccccc1)OCCN1CCN(Cc2ccccc2)CCC1=O	22	-2	0%	26
